Test results: the supplement of paper PMC11732987, “Enantioselective OTUD7B fragment discovery through chemoproteomics screening and high-throughput optimisation” (Communications Chemistry, 2025)

Assays:
Assay in all cases: log2 ratio of Biotin-Ahx-Ub-VS probe labelling (fragment/DMSO); higher = less target engagement (more negative = stronger competition), active = hit call of the paper (q ≤ 0.05, log2 ratio ≤ -1)
Settings in all cases: compound concentration: 200 uM; treatment time: 3 h
USP42 = target: T1, USP42 (UniProt Q9H9J4)
T1 sequence (whole entry): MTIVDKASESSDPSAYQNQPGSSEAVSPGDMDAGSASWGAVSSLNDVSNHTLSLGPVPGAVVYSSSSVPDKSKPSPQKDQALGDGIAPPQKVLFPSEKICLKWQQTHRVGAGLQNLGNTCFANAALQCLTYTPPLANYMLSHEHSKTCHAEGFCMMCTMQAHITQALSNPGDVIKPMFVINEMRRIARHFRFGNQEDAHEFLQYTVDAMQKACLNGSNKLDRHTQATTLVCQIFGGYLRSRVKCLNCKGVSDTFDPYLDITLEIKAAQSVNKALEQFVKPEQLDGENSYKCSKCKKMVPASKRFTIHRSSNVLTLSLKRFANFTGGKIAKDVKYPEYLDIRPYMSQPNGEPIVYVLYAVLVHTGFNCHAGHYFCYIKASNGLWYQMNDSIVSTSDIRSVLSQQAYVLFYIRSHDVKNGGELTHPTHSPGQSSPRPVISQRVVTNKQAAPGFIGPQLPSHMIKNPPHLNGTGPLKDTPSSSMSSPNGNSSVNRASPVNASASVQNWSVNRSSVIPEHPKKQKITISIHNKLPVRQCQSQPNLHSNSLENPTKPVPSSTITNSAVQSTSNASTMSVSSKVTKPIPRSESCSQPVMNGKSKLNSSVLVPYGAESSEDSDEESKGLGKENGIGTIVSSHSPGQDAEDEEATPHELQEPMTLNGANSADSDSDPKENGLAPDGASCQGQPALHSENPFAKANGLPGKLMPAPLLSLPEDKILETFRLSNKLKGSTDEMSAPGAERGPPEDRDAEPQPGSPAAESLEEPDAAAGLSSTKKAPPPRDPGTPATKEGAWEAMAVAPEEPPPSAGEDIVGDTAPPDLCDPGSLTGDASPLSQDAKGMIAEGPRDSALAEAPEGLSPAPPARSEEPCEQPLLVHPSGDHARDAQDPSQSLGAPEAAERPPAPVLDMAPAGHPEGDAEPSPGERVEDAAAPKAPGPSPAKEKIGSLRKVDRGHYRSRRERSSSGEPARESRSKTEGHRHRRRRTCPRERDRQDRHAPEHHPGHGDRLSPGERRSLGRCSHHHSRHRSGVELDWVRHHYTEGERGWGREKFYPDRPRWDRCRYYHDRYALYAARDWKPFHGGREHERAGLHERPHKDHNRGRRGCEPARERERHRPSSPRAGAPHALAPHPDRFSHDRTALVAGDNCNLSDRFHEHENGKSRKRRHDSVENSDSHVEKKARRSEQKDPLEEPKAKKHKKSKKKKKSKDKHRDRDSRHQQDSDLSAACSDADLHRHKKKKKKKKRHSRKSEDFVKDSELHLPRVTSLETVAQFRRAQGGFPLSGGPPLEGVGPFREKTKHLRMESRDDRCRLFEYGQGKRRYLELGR
Procedure, shortened: (§1)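 Values give the average log2 ratio of fragment to vehicle, assessed by unpaired t-test on global-median-normalised Spectronaut label-free quantities. Proteins needed ≥2 unique peptides. HEK293T lysate (495 µg per sample) was treated in triplicate with fragment at 200 µM or vehicle for 3 h and then with Biotin-Ahx-Ub-VS at 0.5 µM final for 1 h. Labelled DUBs were NeutrAvidin-enriched, digested and run by diaPASEF LC-MS/MS.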

USP46 = USP46 (UniProt P62068)
Chain of USP46 (P62068 whole entry): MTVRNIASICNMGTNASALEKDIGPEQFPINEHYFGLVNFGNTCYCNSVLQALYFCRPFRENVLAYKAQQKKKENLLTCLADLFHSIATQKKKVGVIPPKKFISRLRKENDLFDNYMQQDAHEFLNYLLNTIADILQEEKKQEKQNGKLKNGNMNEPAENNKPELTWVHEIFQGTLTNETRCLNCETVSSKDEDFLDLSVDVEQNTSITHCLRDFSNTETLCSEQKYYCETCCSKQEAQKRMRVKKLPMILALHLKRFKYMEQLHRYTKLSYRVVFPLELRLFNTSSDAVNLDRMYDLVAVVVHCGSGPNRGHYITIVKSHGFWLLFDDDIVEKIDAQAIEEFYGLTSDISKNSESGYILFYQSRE
Procedure, shortened: as §1

USP47 = target: T2, USP47 (UniProt Q96K76)
T2 sequence (whole entry): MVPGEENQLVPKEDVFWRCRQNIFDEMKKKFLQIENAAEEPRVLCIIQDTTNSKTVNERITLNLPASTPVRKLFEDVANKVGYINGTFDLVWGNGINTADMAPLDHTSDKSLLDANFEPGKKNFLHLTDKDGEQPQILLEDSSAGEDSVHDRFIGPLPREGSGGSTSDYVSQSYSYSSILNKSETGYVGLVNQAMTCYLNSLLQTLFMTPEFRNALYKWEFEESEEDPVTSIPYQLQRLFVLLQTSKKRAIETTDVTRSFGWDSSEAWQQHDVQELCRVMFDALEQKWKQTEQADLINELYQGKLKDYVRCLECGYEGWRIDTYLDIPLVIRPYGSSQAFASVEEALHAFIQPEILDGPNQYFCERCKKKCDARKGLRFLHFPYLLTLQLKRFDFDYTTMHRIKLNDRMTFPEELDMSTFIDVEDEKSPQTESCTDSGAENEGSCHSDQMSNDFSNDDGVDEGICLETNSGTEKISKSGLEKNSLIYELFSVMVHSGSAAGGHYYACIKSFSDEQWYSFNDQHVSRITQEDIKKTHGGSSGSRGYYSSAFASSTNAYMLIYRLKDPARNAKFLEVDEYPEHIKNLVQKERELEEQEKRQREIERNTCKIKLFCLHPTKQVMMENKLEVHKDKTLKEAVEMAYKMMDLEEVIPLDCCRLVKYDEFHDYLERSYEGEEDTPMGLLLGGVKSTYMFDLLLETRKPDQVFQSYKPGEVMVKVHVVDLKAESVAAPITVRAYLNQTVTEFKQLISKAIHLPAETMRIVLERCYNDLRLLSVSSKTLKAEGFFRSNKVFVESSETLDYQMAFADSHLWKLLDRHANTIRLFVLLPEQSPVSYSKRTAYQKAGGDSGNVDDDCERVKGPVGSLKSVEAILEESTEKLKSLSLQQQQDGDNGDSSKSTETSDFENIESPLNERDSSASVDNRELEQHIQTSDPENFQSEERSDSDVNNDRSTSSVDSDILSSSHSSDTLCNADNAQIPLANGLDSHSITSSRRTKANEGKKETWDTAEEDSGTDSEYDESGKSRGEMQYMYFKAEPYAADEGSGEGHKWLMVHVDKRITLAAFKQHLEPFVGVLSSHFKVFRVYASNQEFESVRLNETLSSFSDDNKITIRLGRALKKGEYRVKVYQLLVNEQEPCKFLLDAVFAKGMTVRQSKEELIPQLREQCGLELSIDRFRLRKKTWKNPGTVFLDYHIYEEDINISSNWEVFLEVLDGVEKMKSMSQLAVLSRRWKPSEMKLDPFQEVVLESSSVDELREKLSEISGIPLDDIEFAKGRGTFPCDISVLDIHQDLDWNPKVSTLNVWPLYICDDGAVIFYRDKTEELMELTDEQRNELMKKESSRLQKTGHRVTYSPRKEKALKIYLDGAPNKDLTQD
Procedure, shortened: as §1

USP48 = target: T3, USP48 (UniProt Q86UV5)
T3 sequence (whole entry): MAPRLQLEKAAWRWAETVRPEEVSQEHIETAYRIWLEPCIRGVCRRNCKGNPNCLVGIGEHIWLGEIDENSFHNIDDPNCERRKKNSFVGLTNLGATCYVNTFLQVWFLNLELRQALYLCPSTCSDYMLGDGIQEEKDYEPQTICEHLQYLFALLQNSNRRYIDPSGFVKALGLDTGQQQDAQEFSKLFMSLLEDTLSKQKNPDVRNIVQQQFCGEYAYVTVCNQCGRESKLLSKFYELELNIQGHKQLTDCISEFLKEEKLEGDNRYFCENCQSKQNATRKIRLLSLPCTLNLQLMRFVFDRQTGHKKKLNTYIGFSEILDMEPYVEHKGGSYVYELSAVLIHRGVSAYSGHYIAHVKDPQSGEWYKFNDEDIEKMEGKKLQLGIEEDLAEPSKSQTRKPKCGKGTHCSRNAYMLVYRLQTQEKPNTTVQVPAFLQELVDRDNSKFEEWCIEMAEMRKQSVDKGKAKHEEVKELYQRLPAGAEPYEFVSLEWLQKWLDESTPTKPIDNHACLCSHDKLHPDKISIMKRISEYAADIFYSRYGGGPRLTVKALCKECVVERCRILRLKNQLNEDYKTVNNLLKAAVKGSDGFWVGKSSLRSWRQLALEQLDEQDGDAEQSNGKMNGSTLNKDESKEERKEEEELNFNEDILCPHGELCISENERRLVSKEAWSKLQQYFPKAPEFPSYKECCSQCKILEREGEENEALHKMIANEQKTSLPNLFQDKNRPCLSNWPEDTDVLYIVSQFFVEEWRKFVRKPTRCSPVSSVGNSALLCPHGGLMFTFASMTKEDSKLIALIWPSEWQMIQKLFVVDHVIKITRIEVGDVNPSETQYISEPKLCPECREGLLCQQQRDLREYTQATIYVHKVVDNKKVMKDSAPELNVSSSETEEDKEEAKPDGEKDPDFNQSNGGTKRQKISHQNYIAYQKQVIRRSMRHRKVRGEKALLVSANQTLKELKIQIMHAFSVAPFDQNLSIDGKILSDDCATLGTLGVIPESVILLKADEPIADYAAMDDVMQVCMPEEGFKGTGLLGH
Procedure, shortened: as §1

USP5 = target: T4, USP5 (UniProt P45974)
T4 sequence (whole entry): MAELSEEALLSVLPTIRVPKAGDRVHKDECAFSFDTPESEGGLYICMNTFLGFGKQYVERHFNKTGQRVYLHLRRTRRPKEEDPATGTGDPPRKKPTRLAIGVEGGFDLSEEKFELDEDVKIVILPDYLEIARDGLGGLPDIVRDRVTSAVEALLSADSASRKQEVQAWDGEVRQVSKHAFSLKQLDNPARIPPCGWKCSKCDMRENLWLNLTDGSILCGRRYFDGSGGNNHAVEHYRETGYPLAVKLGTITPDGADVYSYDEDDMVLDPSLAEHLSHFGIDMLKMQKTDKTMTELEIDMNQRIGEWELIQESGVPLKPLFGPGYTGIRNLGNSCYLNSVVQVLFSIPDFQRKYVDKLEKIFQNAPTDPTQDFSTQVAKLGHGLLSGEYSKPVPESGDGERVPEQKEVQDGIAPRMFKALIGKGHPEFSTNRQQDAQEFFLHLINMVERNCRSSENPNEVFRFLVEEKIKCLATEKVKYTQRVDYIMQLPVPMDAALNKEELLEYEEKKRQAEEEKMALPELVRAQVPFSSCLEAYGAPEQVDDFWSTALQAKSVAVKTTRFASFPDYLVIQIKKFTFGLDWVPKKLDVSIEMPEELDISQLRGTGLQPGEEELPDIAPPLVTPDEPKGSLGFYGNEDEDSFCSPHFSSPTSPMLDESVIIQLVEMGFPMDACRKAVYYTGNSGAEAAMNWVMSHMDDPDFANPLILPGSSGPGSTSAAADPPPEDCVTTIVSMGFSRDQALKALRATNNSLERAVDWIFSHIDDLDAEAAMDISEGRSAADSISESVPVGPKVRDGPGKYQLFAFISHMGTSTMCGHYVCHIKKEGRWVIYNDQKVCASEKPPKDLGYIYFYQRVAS
Procedure, shortened: as §1

USP54 = USP54 (UniProt Q70EL1)
Procedure, shortened: as §1

USP7 = USP7 (UniProt Q93009)
Chain of USP7 (Q93009 whole entry, looked up): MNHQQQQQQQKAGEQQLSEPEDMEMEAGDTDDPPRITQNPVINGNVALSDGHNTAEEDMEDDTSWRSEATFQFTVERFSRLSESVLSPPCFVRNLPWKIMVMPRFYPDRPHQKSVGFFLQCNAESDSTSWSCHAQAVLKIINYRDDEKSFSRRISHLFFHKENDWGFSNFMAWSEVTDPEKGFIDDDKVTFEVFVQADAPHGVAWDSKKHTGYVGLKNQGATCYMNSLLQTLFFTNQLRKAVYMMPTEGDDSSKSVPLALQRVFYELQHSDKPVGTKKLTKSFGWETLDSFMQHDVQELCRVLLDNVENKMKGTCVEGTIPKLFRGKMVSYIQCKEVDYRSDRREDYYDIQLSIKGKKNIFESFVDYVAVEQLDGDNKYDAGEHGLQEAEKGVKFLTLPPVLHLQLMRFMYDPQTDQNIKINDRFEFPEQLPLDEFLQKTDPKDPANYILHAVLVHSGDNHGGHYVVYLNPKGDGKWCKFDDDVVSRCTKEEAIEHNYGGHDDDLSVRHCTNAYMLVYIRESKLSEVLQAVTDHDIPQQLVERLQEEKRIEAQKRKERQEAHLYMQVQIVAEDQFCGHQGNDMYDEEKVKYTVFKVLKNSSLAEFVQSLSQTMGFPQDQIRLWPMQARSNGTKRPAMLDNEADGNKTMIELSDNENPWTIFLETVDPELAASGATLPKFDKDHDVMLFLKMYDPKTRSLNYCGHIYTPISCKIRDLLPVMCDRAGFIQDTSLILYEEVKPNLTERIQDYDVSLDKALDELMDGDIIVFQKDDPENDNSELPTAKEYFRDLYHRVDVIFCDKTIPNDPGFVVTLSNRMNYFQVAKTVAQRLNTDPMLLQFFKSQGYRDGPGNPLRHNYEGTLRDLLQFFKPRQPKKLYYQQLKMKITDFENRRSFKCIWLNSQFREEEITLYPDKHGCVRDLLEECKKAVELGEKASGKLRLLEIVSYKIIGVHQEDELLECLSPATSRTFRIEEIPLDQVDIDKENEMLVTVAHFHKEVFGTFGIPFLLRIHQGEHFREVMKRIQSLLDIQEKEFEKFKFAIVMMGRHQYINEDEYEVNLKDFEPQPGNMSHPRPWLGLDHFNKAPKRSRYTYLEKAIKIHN
Procedure, shortened: as §1

USP8 = target: T5, USP8 (UniProt P40818)
T5 sequence (whole entry): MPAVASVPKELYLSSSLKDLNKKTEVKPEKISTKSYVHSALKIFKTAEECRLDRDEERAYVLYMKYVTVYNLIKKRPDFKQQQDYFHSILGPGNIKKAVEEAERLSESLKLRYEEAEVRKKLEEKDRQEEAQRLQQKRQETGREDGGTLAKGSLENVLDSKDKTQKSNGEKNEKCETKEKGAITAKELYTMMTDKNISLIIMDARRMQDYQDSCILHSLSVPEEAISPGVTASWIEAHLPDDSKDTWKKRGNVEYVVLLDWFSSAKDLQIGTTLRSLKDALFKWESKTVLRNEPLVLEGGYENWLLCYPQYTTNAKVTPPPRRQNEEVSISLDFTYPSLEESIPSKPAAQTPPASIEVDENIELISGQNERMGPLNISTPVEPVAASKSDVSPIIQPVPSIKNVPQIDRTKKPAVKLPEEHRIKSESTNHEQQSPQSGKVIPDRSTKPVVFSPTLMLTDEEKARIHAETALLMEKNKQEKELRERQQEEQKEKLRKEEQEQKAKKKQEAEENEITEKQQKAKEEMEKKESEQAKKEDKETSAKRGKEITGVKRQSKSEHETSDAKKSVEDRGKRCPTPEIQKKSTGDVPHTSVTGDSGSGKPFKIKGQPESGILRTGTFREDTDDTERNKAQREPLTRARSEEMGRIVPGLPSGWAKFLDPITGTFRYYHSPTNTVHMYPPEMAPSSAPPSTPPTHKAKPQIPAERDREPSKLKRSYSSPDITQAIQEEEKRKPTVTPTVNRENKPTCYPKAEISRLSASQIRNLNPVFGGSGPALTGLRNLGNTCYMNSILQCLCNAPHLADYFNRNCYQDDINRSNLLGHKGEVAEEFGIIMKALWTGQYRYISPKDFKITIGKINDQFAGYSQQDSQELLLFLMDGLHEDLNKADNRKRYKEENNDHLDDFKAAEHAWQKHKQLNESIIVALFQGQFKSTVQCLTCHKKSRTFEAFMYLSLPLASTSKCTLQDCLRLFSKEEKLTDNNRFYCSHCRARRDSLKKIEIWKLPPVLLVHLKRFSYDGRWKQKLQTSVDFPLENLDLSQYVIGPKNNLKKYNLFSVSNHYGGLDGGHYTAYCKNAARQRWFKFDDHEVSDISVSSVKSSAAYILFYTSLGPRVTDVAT
Procedure, shortened: as §1

USP9X = USP9X (UniProt Q93008)
Chain of USP9X (Q93008 whole entry): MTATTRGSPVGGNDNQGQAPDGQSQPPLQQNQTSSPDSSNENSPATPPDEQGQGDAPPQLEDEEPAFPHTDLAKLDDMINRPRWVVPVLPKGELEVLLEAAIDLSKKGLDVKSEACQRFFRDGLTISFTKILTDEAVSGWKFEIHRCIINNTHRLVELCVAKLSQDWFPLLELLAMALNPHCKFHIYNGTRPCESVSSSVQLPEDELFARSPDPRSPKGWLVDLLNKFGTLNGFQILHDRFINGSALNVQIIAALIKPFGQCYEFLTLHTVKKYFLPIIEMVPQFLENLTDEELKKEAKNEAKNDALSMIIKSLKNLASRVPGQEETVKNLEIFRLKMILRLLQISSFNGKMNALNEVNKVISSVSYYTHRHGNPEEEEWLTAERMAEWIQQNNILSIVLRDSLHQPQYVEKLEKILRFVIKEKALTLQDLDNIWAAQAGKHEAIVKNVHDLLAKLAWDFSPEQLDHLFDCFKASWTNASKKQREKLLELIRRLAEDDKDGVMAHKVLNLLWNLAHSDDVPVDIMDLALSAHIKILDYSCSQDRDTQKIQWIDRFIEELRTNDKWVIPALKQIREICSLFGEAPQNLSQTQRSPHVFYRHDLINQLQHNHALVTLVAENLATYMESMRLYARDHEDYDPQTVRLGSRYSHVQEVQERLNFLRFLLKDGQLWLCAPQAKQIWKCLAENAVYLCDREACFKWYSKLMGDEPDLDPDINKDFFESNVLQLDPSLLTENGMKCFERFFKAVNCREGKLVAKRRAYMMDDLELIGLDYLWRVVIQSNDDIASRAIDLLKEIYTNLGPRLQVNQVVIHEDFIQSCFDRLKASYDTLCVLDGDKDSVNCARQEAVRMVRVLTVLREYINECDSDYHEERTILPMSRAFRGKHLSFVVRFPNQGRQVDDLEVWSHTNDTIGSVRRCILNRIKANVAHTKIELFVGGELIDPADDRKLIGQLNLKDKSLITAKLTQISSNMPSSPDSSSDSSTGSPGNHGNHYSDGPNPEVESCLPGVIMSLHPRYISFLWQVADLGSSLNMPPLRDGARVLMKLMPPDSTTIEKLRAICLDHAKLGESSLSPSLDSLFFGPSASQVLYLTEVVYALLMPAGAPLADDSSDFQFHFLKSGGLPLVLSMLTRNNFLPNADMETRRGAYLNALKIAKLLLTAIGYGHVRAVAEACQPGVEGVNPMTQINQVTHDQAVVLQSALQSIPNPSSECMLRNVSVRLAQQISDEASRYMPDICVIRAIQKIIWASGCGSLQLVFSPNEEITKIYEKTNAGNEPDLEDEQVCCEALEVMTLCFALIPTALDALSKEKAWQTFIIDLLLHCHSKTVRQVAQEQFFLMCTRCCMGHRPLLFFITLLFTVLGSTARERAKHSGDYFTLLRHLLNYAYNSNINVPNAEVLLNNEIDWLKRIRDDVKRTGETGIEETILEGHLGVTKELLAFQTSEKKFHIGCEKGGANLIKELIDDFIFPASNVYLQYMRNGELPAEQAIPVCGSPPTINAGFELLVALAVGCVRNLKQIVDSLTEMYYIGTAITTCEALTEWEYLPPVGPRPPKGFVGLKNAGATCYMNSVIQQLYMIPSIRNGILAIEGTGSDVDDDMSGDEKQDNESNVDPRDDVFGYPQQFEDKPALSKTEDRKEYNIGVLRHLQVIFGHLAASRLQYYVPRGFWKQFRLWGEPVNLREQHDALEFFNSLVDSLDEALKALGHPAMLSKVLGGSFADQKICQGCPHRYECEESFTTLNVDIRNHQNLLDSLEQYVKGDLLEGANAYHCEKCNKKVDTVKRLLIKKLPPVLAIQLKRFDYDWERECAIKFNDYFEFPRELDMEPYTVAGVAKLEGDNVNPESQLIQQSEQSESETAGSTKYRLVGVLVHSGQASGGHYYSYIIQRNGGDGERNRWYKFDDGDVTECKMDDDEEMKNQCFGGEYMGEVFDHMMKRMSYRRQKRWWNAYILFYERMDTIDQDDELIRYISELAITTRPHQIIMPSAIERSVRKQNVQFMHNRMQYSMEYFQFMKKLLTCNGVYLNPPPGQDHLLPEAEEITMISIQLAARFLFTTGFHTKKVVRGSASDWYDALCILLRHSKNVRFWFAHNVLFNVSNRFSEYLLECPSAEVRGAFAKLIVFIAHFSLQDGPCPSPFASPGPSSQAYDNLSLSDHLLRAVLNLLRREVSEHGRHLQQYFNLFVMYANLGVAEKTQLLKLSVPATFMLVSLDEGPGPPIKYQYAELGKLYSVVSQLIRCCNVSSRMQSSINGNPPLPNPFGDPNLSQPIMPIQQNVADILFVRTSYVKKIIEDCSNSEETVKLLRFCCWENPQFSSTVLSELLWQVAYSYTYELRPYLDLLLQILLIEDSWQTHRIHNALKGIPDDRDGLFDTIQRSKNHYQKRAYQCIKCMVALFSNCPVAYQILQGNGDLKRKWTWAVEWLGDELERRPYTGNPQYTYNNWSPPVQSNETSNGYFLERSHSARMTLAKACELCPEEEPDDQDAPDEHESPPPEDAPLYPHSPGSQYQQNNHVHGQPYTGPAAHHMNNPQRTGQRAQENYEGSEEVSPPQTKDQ
Procedure, shortened: as §1

UniProt O00487 = target: UniProt O00487
Chain of UniProt O00487 (O00487 whole entry): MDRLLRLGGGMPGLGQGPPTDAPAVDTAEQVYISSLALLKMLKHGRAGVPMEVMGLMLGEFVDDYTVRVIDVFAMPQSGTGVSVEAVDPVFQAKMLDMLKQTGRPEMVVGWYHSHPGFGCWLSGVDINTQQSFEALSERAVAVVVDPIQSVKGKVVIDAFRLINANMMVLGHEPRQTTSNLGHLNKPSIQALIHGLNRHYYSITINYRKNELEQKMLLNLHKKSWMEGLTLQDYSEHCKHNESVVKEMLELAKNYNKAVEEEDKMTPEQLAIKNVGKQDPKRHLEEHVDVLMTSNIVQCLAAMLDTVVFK
Procedure, shortened: as §1

Measured: log2 ratio of Biotin-Ahx-Ub-VS probe labelling

Cl.O=C(CCl)NCCc1ncc(F)cc1F
inactive: USP42 -0.132 | USP46 -0.0594 | USP47 0.122 | USP48 -0.466 | USP5 -0.0776 | USP54 -0.439 | USP7 -0.34 | USP8 -0.607 | USP9X -0.419 | UniProt O00487 -0.24

CC(NC(=O)CCl)c1cccc(Cl)c1 (stereo not given)
inactive: USP42 -0.459 | USP46 -0.115 | USP47 -0.252 | USP48 -0.283 | USP5 0.0893 | USP54 0.882 | USP7 -0.385 | USP8 -0.413 | USP9X -0.388 | UniProt O00487 -0.18
